Most compounds without a hit are left out; they make up all but 3% or so of the library.
SENP6 block: inhibitors of human SENP6 protease | Recombinant SENP6 catalytic domain, aminoluciferin luminescence | inhibition, % at 10 µM | Q9GZR1 | AID 2599 | hit rate 1.8% among 330,000;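 active = inhibition above about 50% at the single tested dose, limit read from the data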
SENP7 block: inhibitors of human SENP7 protease | Q9BQF6 | recombinant SENP7, Z-RLRGG-aminoluciferin luminescence, 40 min | inhibition, % at 5 µM | hit rate 1.5% among 330,000 | AID 434973;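 active = inhibition above about 50% at the single test dose, limit read from the data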
Target sequence (Q9BQF6 706-1050 limits assumed): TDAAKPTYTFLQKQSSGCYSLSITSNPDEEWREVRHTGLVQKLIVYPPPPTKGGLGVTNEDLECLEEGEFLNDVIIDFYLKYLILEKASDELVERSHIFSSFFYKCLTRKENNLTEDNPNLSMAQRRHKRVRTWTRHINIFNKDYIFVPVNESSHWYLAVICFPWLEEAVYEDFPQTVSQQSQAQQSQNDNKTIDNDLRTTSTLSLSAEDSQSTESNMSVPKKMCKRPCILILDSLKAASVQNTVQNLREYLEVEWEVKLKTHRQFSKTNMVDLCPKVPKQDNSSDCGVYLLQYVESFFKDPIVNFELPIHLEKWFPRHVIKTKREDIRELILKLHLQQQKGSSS
SENP8 block-1: SENP8 protease inhibition; Q96LD8; purified SENP8, Z-RLRGG-aminoluciferin cleavage, luminescence; inhibition, % at 10 µM; hit rate 1.2% among 330,000; AID 2540; in the data active = inhibition above about 50%
Target sequence (Q96LD8 whole entry, looked up): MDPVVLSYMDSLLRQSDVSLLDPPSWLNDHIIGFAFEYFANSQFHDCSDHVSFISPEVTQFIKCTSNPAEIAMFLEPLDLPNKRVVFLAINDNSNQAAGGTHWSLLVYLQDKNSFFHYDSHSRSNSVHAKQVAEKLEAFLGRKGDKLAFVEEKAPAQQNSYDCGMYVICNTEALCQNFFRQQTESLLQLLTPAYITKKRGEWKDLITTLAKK
PPC-1+TRAIL kill: compounds killing PPC-1 cancer cells with TRAIL present (potentiator screen, no TRAIL-free arm) | PPC-1 cells + TRAIL, ATPLite viability luminescence | cell killing (% activity), % at 4 µM or 5 µM | hit rate 0.41% among 220,000;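 active = cell killing above 50% in the first pass at 4 µM, then a duplicate retest at 5 µM averaging 50% or more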
TRAIL sens C8: caspase-8 TRAIL sensitization | NB7+C8 cells + TRAIL, ATPlite viability luminescence | hit rate 1% among 360,000 | inhibition (viability loss, TRAIL sensitization), % at 10 µM;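 active = compounds causing at least 50% loss of cell viability in the single-dose screen, relative to plate controls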
SENP8 block-2: SENP8 (human) protease inhibition; Q96LD8; recombinant SENP8, Nedd8 substrate fluorescence; inhibition, % at 20 µM; hit rate 0.64% among 360,000; in the data active = inhibition mostly above about 40%, no sharp cut-off; inactive = mostly below about 27%
SENP8 conf: confirmation of human SENP8 protease inhibitors | shares compounds with SENP7 block | Recombinant SENP8, Z-RLRGG-aminoluciferin luminescence, 60 min | inhibition, % at 12.5 µM | hit rate 40% among 6,200 | AID 488912;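 active = mean inhibition across replicates above about 50%, limit read from the data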
SENP6 confirm: confirmation of human SENP6 protease inhibitors. shares compounds with SENP7 block. recombinant SENP6, Z-RLRGG-aminoluciferin luminescence. inhibition, % at 12.5 µM. hit rate 58% among 6,200. AID 488915
SENP7 confirm: human SENP7 inhibition, confirmed; AID 488917; recombinant SENP7, Z-RLRGG-aminoluciferin luminescence, 40 min; shares compounds with SENP7 block; inhibition, % at 12.5 µM; hit rate 69% among 6,200
Casp3 SENP sel: selectivity test for SENP inhibitors: human caspase-3 inhibition | shares compounds with SENP7 block | purified caspase-3, Z-DEVD-aminoluciferin luminescence, 60 min | inhibition, % at 12.5 µM | hit rate 60% among 6,200;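 active = mean inhibition above about 50%, limit read from the data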
Luc interf: counter-screen for SENP inhibitors: luminescence interference; shares compounds with SENP7 block; Pre-incubated SENP8/Z-RLRGG-aminoluciferin, luciferase luminescence interference; inhibition, % at 12.5 µM; hit rate 39% among 6,200; AID 488919;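 active = mean inhibition above about 50% when retested at one dose, limit read from the data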
Hits are given with their value; - = inactive; . = no result given.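 Rule for the calls, unless noted: active = mean inhibition above about 50% in the one-dose retest (limit read from the data); inactive = the rest.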

SMILES | SENP6 block | SENP7 block | SENP8 block-1 | PPC-1+TRAIL kill | TRAIL sens C8 | SENP8 block-2 | SENP8 conf | SENP6 confirm | SENP7 confirm | Casp3 SENP sel | Luc interf
C/C(=N/OC(=O)c1ccc(C(F)(F)F)cc1)c1oc(C)nc1C | 84 | 91 | 72 | - | - | - | 78 | 79 | 97 | 86 | 57
CC(=O)N=Cc1c(C)c(C#N)c(=O)n(C)c1O | 57 | - | - | - | - | - | - | - | - | - | -
O=C(O)c1ccc(NS(=O)(=O)c2ccc3c(c2)C(=O)c2ccccc2C3=O)cc1 | - | - | - | - | - | - | . | . | . | . | .
C=C(C)C(=O)Nc1cccc(C2=NOC3(C2)C[C@H](C(N)=O)N(C(=O)COc2ccc(Cl)cc2)C3)c1 (some centres not stated) | - | - | - | - | - | - | . | . | . | . | .
CC(C)CSC1=NSC2=NC(=O)/C(=C\c3cccs3)C(=N)N12 | 68.3 | - | - | - | - | - | 51.1 | 53.1 | - | - | -
CCc1cc2c(=O)c(-c3ccc4c(c3)OCCO4)coc2cc1OC(=O)c1ccco1 | - | 73.3 | - | - | 71.3 | - | - | - | - | - | -
CN(C)c1ccc(C=Nc2cnn(C)c2C(N)=O)cc1 | 73 | 77 | 68 | - | - | - | - | - | 78 | 62 | -
C[C@@H]1CCCCO[C@H](CN(C)Cc2ccc(C(=O)O)cc2)[C@@H](C)CN([C@H](C)CO)C(=O)c2cc(NC(=O)CCC(F)(F)F)ccc2O1 | . | . | . | . | - | - | . | . | . | . | .
O=c1sc2ccccc2c(N2CCOCC2)c1[N+](=O)[O-] | 56.7 | - | - | . | - | - | - | - | 50.5 | 69.8 | 55.4
COC(CNC(=O)C1CC(=O)N(CCc2ccc(C)cc2)C1)OC (configuration not stated) | - | - | - | . | - | - | . | . | . | . | .
Cc1ccc(C(=O)Nc2cccc(C(=O)O)c2)cc1S(=O)(=O)N1CCOCC1 | 61 | - | 57 | - | - | - | 73 | 68 | 89 | 50 | -
O=C(O)c1ccc(N/N=C/c2cc(Br)cs2)cc1 | 99 | 100 | 97 | . | - | - | 98 | 99 | 102 | - | 97
CC(=O)Cn1c(N2CCC(Cc3ccccc3)CC2)nc2c1c(=O)[nH]c(=O)n2C | - | - | - | - | - | - | . | . | . | . | .
Cc1ccnc(NS(=O)(=O)c2ccc(NC(=O)C(C)(C)C)cc2)n1 | 89 | - | - | - | - | - | - | - | - | - | -
CN1CCc2c(sc(NC(=O)Cc3ccccc3)c2C(N)=O)C1 | - | - | - | . | - | - | . | . | . | . | .
CCOC(=O)C1CCN(S(=O)(=O)c2ccc3c4c(cccc24)C(=O)N3CC)CC1 | - | - | - | . | - | - | . | . | . | . | .
CCOC(=O)c1ccc(NC(=O)/C=C/c2cccs2)cc1 | 81 | 79 | 62 | - | - | - | 53 | 53 | 84 | - | -
Cc1cc(C)c(-c2csc(NC(=O)/C=C/c3cccs3)n2)c(C)c1 | - | - | - | - | - | - | . | . | . | . | .
O=[N+]([O-])c1cc(-c2cnc3ccccc3n2)ccc1Cl | - | 50.7 | - | - | - | - | - | - | - | - | -
O=C(CSc1cccc[n+]1[O-])Nc1cc(Cl)ccc1[N+](=O)[O-] | - | - | - | . | - | - | . | . | . | . | .
COc1ccc(C(=O)Nc2ccc3ccccc3n2)c(OC)c1OC | 82 | 86 | 66 | . | 83 | - | 58 | - | 57 | - | -
CN=C1S/C(=C\c2ccc(N3CCCC3)c(F)c2)C(=O)N1C | 73.3 | 70.8 | - | - | - | - | - | - | - | - | -
O=C(O)Cc1ccc(-c2ccccc2-c2ccccc2)cc1 | - | - | - | - | - | - | . | . | . | . | .
O=C(c1cccc(Cl)c1)C1CCCN(S(=O)(=O)c2ccccc2)C1 (configuration not stated) | - | - | - | . | - | - | . | . | . | . | .
CCCSc1cc(NCCOC(=O)CCC)c([N+](=O)[O-])c2nonc12 | - | - | - | - | - | - | . | . | . | . | .
SMILES | SENP6 block | SENP7 block | SENP8 block-1 | PPC-1+TRAIL kill | TRAIL sens C8 | SENP8 block-2 | SENP8 conf | SENP6 confirm | SENP7 confirm | Casp3 SENP sel | Luc interf
CC1C(=O)NN=C1C(=O)N/N=C\c1ccc(O)cc1O (configuration not stated) | 71 | 75 | 61 | - | - | - | 68 | 65 | 87 | 89 | -
Cc1cc(C(=O)Nc2nnc(C(F)(F)F)s2)cs1 | 76 | 58 | 65 | - | - | - | 66 | 68 | 86 | 84 | -
CC(/C=N/N1CCN(c2ccccc2)CC1)=C\c1ccccc1 | - | 75.5 | - | - | - | - | - | - | - | - | -
Cc1ccc(Cn2ccnc2C(=O)Nc2ccccc2)cc1 | 79 | 73 | 51 | - | - | - | - | - | - | - | -
CCOc1ccc(CNC(=O)C2CCN(c3nn4c(=O)cc(C)nc4s3)CC2)cc1 | - | - | - | . | - | - | . | . | . | . | .
CCOc1cc(CNn2cn[nH]c2=S)cc(Cl)c1OCc1ccccc1F | - | - | - | - | - | - | . | . | . | . | .
O=C(COC(=O)Cn1cnc2ccccc21)Nc1cc2c(cc1Cl)C(=O)c1ccccc1C2=O | 70.6 | 90.2 | 60.6 | - | - | - | 57.6 | 66.7 | 85.5 | 73.4 | -
Fc1ccc(Nc2nc(-c3cccnc3)cs2)cc1 | - | - | - | . | - | - | . | . | . | . | .
c1ccc(-c2onc3cc4c(cc23)OCCO4)cc1 | 89 | 76 | 78 | - | - | - | - | 92 | 101 | 86 | 92
CC(=O)Nc1ccc(NC(=O)C2CCN(c3ccc(C(F)(F)F)cn3)CC2)cc1 | - | - | - | - | - | - | . | . | . | . | .
O=C1C(C=Nc2ccccc2)=C(O)c2ccccc21 | 98 | 99 | 92 | - | 50 | - | 87 | 88 | 100 | 94 | 61
O=C(NC(=S)Nc1cccc(CO)c1)c1ccc(-c2ccccc2)cc1 | 56 | - | - | - | - | - | - | - | - | - | -
COC(=O)c1ccc(-c2nc3cc(N)ccc3o2)cc1 | 85 | 73 | 69 | - | 56 | - | - | - | 74 | 54 | -
COc1cc(NC(=O)c2cc(-c3ccc4c(c3)OCO4)on2)cc(OC)c1OC | - | - | - | . | - | - | . | . | . | . | .
Cc1ccc(/C=N/NC(=O)c2ccc(C(=O)N/N=C/c3ccc(C)s3)o2)s1 | - | - | - | - | - | - | . | . | . | . | .
CCOc1cc(CNC2CCCC2)ccc1OCc1ccccc1Cl | - | - | - | - | - | - | . | . | . | . | .
CCOC(=O)N1CCC(Nc2c(N3CCN(c4cc(Cl)ccc4C)CC3)c(=O)c2=O)CC1 | - | - | - | - | - | - | . | . | . | . | .
NC(=O)c1c(NC(=O)c2ccccc2)sc2c1CCc1ccccc1-2 | - | 63.8 | - | - | - | - | - | - | - | - | -
CC(C)NC(=O)c1ccc2c3n(nc2c1)-c1ccc(Cl)cc1CO3 | - | - | 54 | - | - | - | - | - | 62 | - | -
